About 79,000 compounds went through this panel and 15% of them were active in at least one assay; those are over-represented in the sample as a whole. The source made the active and inactive calls. Cut-off read from the data, not from the text of the source: active = growth inhibition above about 70%; inactive = the rest.
How the values were obtained:
[1] = NCI Yeast Anticancer Drug Screen. Data for the wt1 strain (AID 149);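 note: 0% = growth of vehicle-treated wt1 cultures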; conditions: S. cerevisiae wt1 strain (SPY 50644) growth inhibition, active compounds read high
Outline: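 Vehicle-normalised growth inhibition; strain wt1; compound exposure.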

[2] = NCI Yeast Anticancer Drug Screen. Data for the rad50EPP+ strain (AID 151);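 note: 0% = growth of vehicle-treated control cultures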; conditions: S. cerevisiae rad50 mutant strain, active compounds read high
Outline: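 Yeast strain carrying rad50 alteration (rad50EPP+) exposed to compounds; growth inhibition measured relative to vehicle-treated controls.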

[3] = NCI Yeast Anticancer Drug Screen. Data for the mgt1 strain (AID 153); conditions: S. cerevisiae mgt1 mutant growth inhibition, active compounds read high
Outline: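 Yeast mgt1 strain (DNA repair/cell-cycle alteration panel) exposed to compounds; growth inhibition measured relative to vehicle-treated controls.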

[4] = NCI Yeast Anticancer Drug Screen. Data for the rad50 strain (AID 155);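 note: 0% = growth of vehicle-only cultures of the same strain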; conditions: S. cerevisiae rad50 strain growth inhibition, active compounds read high
Outline: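 A DNA repair-deficient yeast mutant serves as the test organism; compound-induced growth inhibition is calculated against vehicle-treated cells.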

[5] = NCI Yeast Anticancer Drug Screen. Data for the mec2-1 strain (AID 157); conditions: S. cerevisiae mec2-1 strain, active compounds read high
Outline: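 mec2-1 yeast strain, carrying an alteration in DNA damage repair or cell cycle control, was exposed to compounds; growth inhibition was measured relative to vehicle-treated controls.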

[6] = NCI Yeast Anticancer Drug Screen. Data for the sgs1 mgt1 strain (AID 161);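 note: 0% = growth of cultures given vehicle only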; conditions: S. cerevisiae sgs1 mgt1 strain, active compounds read high
Outline: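 Growth of a repair-deficient yeast mutant was monitored after compound treatment and expressed as inhibition relative to vehicle-treated cultures.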

[7] = NCI Yeast Anticancer Drug Screen. Data for the CLN2oe strain (AID 163);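 note: 0% = growth of vehicle-only control cultures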; conditions: S. cerevisiae CLN2oe strain, active compounds read high
Outline: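 Yeast cells carrying a defined cell-cycle control alteration were exposed to test compounds. Growth inhibition was scored against vehicle-treated control cultures.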

[8] = NCI Yeast Anticancer Drug Screen. Data for the cln2 rad14 strain (AID 165);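 note: 0% = growth equal to vehicle treated cultures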; conditions: S. cerevisiae cln2 rad14 strain, active compounds read high
Outline: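 Yeast carrying cln2 and rad14 alterations (cell cycle control and DNA damage repair) were exposed to compounds. Growth inhibition was measured against vehicle-treated controls.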

[9] = NCI Yeast Anticancer Drug Screen. Data for the bub3 strain (AID 167); conditions: S. cerevisiae bub3 mutant strain, active compounds read high
Outline: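 Inhibition values come from growth of compound-treated mutant yeast normalised to vehicle-treated controls.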

[10] = NCI Yeast Anticancer Drug Screen. Data for the wt2 strain (AID 169);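 note: 0% = growth of vehicle-treated yeast cultures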; conditions: S. cerevisiae wt2 strain growth inhibition, active compounds read high
Outline: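 Yeast cells were exposed to test compounds, and growth inhibition was measured relative to vehicle-treated controls.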

[11] = NCI Yeast Anticancer Drug Screen. Data for the mlh1 strain (AID 171);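 note: 0% = growth of vehicle-treated control cultures of the same strain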; conditions: S. cerevisiae mlh1 strain growth inhibition, active compounds read high
Outline: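 Yeast carrying a defined genetic alteration in DNA damage repair or cell cycle control were exposed to test compounds. Growth inhibition was measured relative to vehicle-treated controls.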

[12] = NCI Yeast Anticancer Drug Screen. Data for the sgs1 strain (AID 173);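 note: 0% = growth of vehicle-only control cultures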; conditions: S. cerevisiae sgs1 mutant, active compounds read high
Outline: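 Yeast mutant strains carrying defined defects in DNA damage repair or cell cycle control were exposed to test compounds. Growth inhibition was scored against vehicle-treated controls.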

[13] = NCI Yeast Anticancer Drug Screen. Data for the mlh1 rad18 strain (AID 175); conditions: S. cerevisiae mlh1 rad18 strain growth inhibition, active compounds read high
Outline: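 Growth inhibition of the yeast strain was measured after compound exposure and expressed relative to vehicle-treated controls. The strain carries defined defects in DNA damage repair.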

[14] = NCI Yeast Anticancer Drug Screen. Data for the rad18 strain (AID 177); conditions: S. cerevisiae rad18 mutant growth inhibition, active compounds read high
Outline: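 Yeast carrying a defined DNA damage repair alteration were exposed to compounds. Growth inhibition was expressed relative to vehicle-treated controls.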

[15] = NCI Yeast Anticancer Drug Screen. Data for the rad14 strain (AID 159);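 note: 0% = growth of vehicle-treated control cultures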; conditions: S. cerevisiae rad14 strain growth inhibition, active compounds read high
Outline: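 Vehicle-treated cultures served as the baseline for growth inhibition of a DNA repair-mutant yeast strain exposed to each compound.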

[16] = at 5.0 µM (retest, dose inferred, filed as 0.5)
[17] = at 50.0 µM (retest, dose inferred, filed as 5.0)

Measured: growth inhibition

O=CC(=C(I)I)c1ccccc1
inactive: [1]; at 1.2 µM 15% | [1]; at 3.7 µM 41% | [3]; at 1.2 µM 17% | [3]; at 3.7 µM 50% | [5]; at 1.2 µM 28% | [5]; at 3.7 µM 67% | [5]; [16] 33% | [6]; [16] 43% | [7]; at 1.2 µM -1% | [7]; at 3.7 µM -3% | [7]; at 11.0 µM 23% | [8]; [16] 2% | [9]; at 1.2 µM -6% | [9]; at 3.7 µM -4% | [9]; [16] -17% | [9]; at 11.0 µM 27% | [10]; at 1.2 µM 4% | [10]; at 3.7 µM 5% | [10]; at 11.0 µM 38% | [11]; at 1.2 µM 13% | [11]; at 3.7 µM 32% | [12]; at 1.2 µM 56% | [13]; [16] 18% | [14]; at 1.2 µM 50%
active: [1]; at 11.0 µM 88% | [1]; at 33.0 µM 99% | [1]; at 100.0 µM 90% | [2]; at 1.2 µM 91% | [2]; at 3.7 µM 96% | [2]; at 11.0 µM 97% | [2]; at 33.0 µM 98% | [2]; at 100.0 µM 99% | [3]; at 11.0 µM 98% | [3]; at 33.0 µM 99% | [3]; at 100.0 µM 93% | [4]; at 1.2 µM 93% | [4]; at 3.7 µM 95% | [4]; [16] 97% | [4]; at 11.0 µM 97% | [4]; at 33.0 µM 99% | [4]; [17] 100% | [4]; at 50.0 µM 85.7% | [4]; at 100.0 µM 97% | [5]; at 11.0 µM 99% | [5]; at 33.0 µM 99% | [5]; [17] 99% | [5]; at 50.0 µM 88.9% | [5]; at 100.0 µM 97% | [6]; [17] 99% | [6]; at 50.0 µM 90.8% | [7]; at 33.0 µM 98% | [7]; at 100.0 µM 98% | [8]; [17] 100% | [8]; at 50.0 µM 91.5% | [9]; at 33.0 µM 99% | [9]; [17] 100% | [9]; at 50.0 µM 92.2% | [9]; at 100.0 µM 99% | [10]; at 33.0 µM 99% | [10]; at 100.0 µM 99% | [11]; at 11.0 µM 81% | [11]; at 33.0 µM 97% | [11]; at 100.0 µM 85% | [12]; at 3.7 µM 79% | [12]; at 11.0 µM 99% | [12]; at 33.0 µM 99% | [12]; at 100.0 µM 99% | [13]; [17] 100% | [13]; at 50.0 µM 93.1% | [14]; at 3.7 µM 72% | [14]; at 11.0 µM 96% | [14]; at 33.0 µM 98% | [14]; at 100.0 µM 95%

O=C(Cc1ccccc1)c1ccc(O)cc1
inactive: [1]; at 1.2 µM -20% | [1]; at 3.7 µM -8% | [1]; at 11.0 µM 5% | [1]; at 33.0 µM 63% | [2]; at 1.2 µM 11% | [2]; at 3.7 µM 10% | [2]; at 11.0 µM -3% | [2]; at 33.0 µM 40% | [3]; at 1.2 µM -45% | [3]; at 3.7 µM -56% | [3]; at 11.0 µM -38% | [3]; at 33.0 µM 51% | [4]; at 1.2 µM -15% | [4]; at 3.7 µM -21% | [4]; at 11.0 µM 17% | [5]; at 1.2 µM -24% | [5]; at 3.7 µM -15% | [5]; at 11.0 µM 20% | [6]; [16] 1% | [7]; at 1.2 µM 5% | [7]; at 3.7 µM 15% | [7]; at 11.0 µM 22% | [7]; at 33.0 µM 53% | [8]; [16] 36% | [8]; at 50.0 µM 62.6% | [9]; at 1.2 µM -11% | [9]; at 3.7 µM -14% | [9]; [16] 44% | [9]; at 11.0 µM 24% | [9]; at 33.0 µM 69% | [10]; at 1.2 µM -10% | [10]; at 3.7 µM -17% | [10]; at 11.0 µM -10% | [10]; at 33.0 µM 58% | [11]; at 1.2 µM -13% | [11]; at 3.7 µM 0% | [11]; at 11.0 µM 23% | [11]; at 33.0 µM 68% | [12]; at 1.2 µM -15% | [12]; at 3.7 µM -39% | [12]; at 11.0 µM -5% | [12]; at 33.0 µM 59% | [13]; [16] 56% | [14]; at 1.2 µM -34% | [14]; at 3.7 µM -41% | [14]; at 11.0 µM -11% | [14]; at 33.0 µM 69%
active: [1]; at 100.0 µM 87% | [2]; at 100.0 µM 71% | [3]; at 100.0 µM 82% | [4]; [16] 81% | [4]; at 33.0 µM 74% | [4]; [17] 99% | [4]; at 50.0 µM 83.5% | [4]; at 100.0 µM 85% | [5]; [16] 78% | [5]; at 33.0 µM 70% | [5]; [17] 98% | [5]; at 50.0 µM 91.5% | [5]; at 100.0 µM 91% | [6]; [17] 88% | [6]; at 50.0 µM 94.2% | [7]; at 100.0 µM 85% | [8]; [17] 90% | [9]; [17] 97% | [9]; at 50.0 µM 92.7% | [9]; at 100.0 µM 89% | [10]; at 100.0 µM 87% | [11]; at 100.0 µM 89% | [12]; at 100.0 µM 88% | [13]; [17] 99% | [13]; at 50.0 µM 86.1% | [14]; at 100.0 µM 89%

O=Cn1c2ccccc2c2ccccc21
active: [2]; at 100.0 µM 91% | [4]; [17] 90% | [4]; at 100.0 µM 82% | [5]; [17] 90% | [8]; [17] 74% | [13]; [17] 97% | [13]; at 50.0 µM 70.8%
inactive: [1]; at 1.2 µM -16% | [1]; at 3.7 µM -14% | [1]; at 11.0 µM -8% | [1]; at 33.0 µM -7% | [1]; at 100.0 µM 23% | [2]; at 1.2 µM -54% | [2]; at 3.7 µM -27% | [2]; at 11.0 µM 0% | [2]; at 33.0 µM 10% | [4]; at 1.2 µM -42% | [4]; at 3.7 µM -4% | [4]; [16] 63% | [4]; at 11.0 µM 9% | [4]; at 33.0 µM -1% | [4]; at 50.0 µM 64.2% | [5]; at 1.2 µM -51% | [5]; at 3.7 µM -30% | [5]; [16] 57% | [5]; at 11.0 µM -33% | [5]; at 33.0 µM -23% | [5]; at 50.0 µM 44.4% | [5]; at 100.0 µM 31% | [15]; at 1.2 µM -32% | [15]; at 3.7 µM -20% | [15]; at 11.0 µM -19% | [15]; at 33.0 µM -20% | [15]; at 100.0 µM 25% | [6]; [16] -16% | [6]; [17] 46% | [6]; at 50.0 µM 33.5% | [7]; at 1.2 µM -12% | [7]; at 3.7 µM -15% | [7]; at 11.0 µM 1% | [7]; at 33.0 µM -21% | [7]; at 100.0 µM 39% | [8]; [16] 59% | [8]; at 50.0 µM 20.6% | [9]; at 1.2 µM -26% | [9]; at 3.7 µM -8% | [9]; [16] 42% | [9]; at 11.0 µM 13% | [9]; at 33.0 µM -21% | [9]; [17] 66% | [9]; at 50.0 µM 60.9% | [9]; at 100.0 µM 60% | [10]; at 1.2 µM -12% | [10]; at 3.7 µM -21% | [10]; at 11.0 µM -7% | [10]; at 33.0 µM -18% | [10]; at 100.0 µM 46% | [11]; at 1.2 µM -18% | [11]; at 3.7 µM -17% | [11]; at 11.0 µM 4% | [11]; at 33.0 µM -2% | [11]; at 100.0 µM 65% | [12]; at 1.2 µM -32% | [12]; at 3.7 µM -37% | [12]; at 11.0 µM -8% | [12]; at 33.0 µM -15% | [12]; at 100.0 µM 57% | [13]; [16] 54%

Reference: PubChem BioAssay (NCI)
